Source: PubChem
TbPYK inhibitor: qHTS of Trypanosoma Brucei Inhibitors; pyruvate kinase (Trypanosoma brucei), Q57TT1; TbPYK enzyme, Kinase-Glo Plus ATP luminescence, 45 min; Potency, µM (series often up to 76.8 µM), actives largely listed as inhibitors; 0.12% of 410,000 active; AID 624173, 2012; further: nearly all actives have a fitted effect of over 50% in size
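Assay buffer: 50 mM TEA pH 7.2, 100 mM KCl, 10 mM MgCl2, 0.05% BSA, 0.01% Tween-20. Pyruvate kinase from T. brucei plus substrate met compound, then ADP (130 uM final). Luminescence was read post 45 min RT.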
LmPK inh: qHTS Assay for Inhibitors of Leishmania Mexicana Pyruvate Kinase (LmPK). Potency, µM (top dose mostly 57.5 µM), most hits filed as inhibitors. 0.37% of 290,000 active. purified LmPK, Kinase-Glo ATP luminescence, 1 h. Q27686. AID 1721, 2009
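Pyruvate kinase activity monitored as ATP production (luciferase luminescence). Conditions: 0.1 nM enzyme, 0.5 mM PEP, 0.1 mM ADP, 1 h, RT; normalized against uninhibited and no-enzyme wells.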
NS1 function inh: qHTS Assay for Inhibitors of Influenza NS1 Protein Function; Potency, µM (top dose mostly 46.1 µM); 0.4% of 270,000 active; AID 2326, 2010; calls by dose curve; further: actives are rising curves; nearly all actives have a fitted effect of over 50% in size
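S. cerevisiae expressing influenza A NS1, grown in glucose, washed, then diluted 1:100 into pH 6.0 -URA galactose medium with 23 nl compound. Growth recovery read as OD600; NS1-free strain serves as control.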
Giardia FBPA inh: qHTS Assay for Inhibitors of Fructose-1,6-bisphosphate Aldolase from Giardia Lamblia; A8B2U2; purified Giardia FBPA; Potency, µM (titrated, usually from 59.6 µM), actives largely listed as inhibitors; 0.71% of 290,000 active; AID 2451, 2010; further: nearly all actives have a fitted effect of over 55% in size
Target sequence (A8B2U2 whole entry, looked up): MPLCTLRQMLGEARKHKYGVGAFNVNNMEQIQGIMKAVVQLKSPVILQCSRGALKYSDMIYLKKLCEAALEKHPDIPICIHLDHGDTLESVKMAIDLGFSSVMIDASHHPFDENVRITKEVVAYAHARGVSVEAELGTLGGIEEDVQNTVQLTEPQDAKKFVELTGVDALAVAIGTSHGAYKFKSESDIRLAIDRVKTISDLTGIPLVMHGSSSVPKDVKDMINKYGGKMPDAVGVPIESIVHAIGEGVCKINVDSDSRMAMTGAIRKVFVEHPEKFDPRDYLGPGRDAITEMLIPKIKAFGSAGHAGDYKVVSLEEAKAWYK
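Giardia FBPA (40 nM reagent) was preincubated 10 min at RT with compound (up to 57.5 uM final), then substrate plus GAPDH/TPI/NAD/arsenate coupling system with diaphorase/resazurin was added; resorufin fluorescence (525/598 nm) was read after 20 min.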
RE007 growth inh: qHTS Assay for Inhibitors of the HIV-1 protein Vpr; S. pombe RE007 Vpr strain, BacTiter-Glo ATP luminescence, 24 h; Potency, µM (titrated, usually from 92.2 µM), most hits filed as inhibitors; 0.21% of 360,000 active; active means well fitted falling curve with a large enough effect; inconclusive means small, poorly fitted or top-dose-only effect; inactive means no such curve, though single readings can be large or run the other way; further: nearly all actives have a fitted effect of over 50% in size
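Fission yeast RE007 carrying one integrated HIV-1 vpr copy, seeded at OD 0.01 in PMG+AL medium with 23 nL pinned compound. Grown 24 h at 30 degrees; viability read by BacTiter-Glo luminescence after 5 min.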
Sm TGR inh: qHTS Assay for the Inhibitors of Schistosoma Mansoni Peroxiredoxins. Schistosoma mansoni thioredoxin glutathione reductase (TGR), Q962Y6. purified TGR, DTNB reduction, TNB absorbance 405 nm. Potency, µM (highest dose often 114 µM), most hits filed as inhibitors. 3% of 360,000 active. AID 485364, 2010; further: nearly all actives have a fitted effect of over 60% in size
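First, TGR (20 nM dispensed) and NADPH were mixed with compound. Second, a 15 min room-temperature incubation followed. Third, further NADPH and then DTNB were added to start the reaction. Finally, TNB absorbance was monitored kinetically.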
Large screens that a line does not name were inactive. Only some compounds are listed: those with a hit (about 3.5% of all), similar ones and a draw of the others. Unless noted, the call rests on the fitted dose curve; in most records, active means well fitted curve in the direction sought with a large enough effect; inconclusive means small, poorly fitted or top-dose-only effect, or another doubt; inactive means no such curve, though single readings can be large; an effect the other way counts as inactive or inconclusive.

CCN(Cc1nc(-c2ccc(OC)cc2)oc1C)S(=O)(=O)c1ccc(Cl)cc1	none (no result: LmPK inh, NS1 function inh, Giardia FBPA inh, RE007 growth inh)
COc1cc(/C=C2\N=C3CCCCCN3C2=O)ccc1O	Sm TGR inh 56.2µM
Cc1ccc(O)c(C(=O)c2cnn(C(=O)Cc3csc(C)n3)c2)c1	RE007 growth inh 25µM
Cc1cccc(OCC(=O)Nc2ccc3c(c2)nc(CN2CCCCC2)n3C)c1	none
Cc1ccc(-n2c(N)c(C(=O)N3CCN(C)CC3)sc2=S)cc1	TbPYK inhibitor inconclusive, Giardia FBPA inh 10µM
N#CC(C#N)=Cc1cc2ccccc2nc1N1CCOCC1	Sm TGR inh 7.08µM
CC(C)Oc1ccc(CNC(=O)c2cc3ccccn3n2)cc1	none (no result: LmPK inh, NS1 function inh, Giardia FBPA inh, RE007 growth inh)
COc1cc(Nc2ccc(S(N)(=O)=O)cc2)c([N+](=O)[O-])nc1[N+](=O)[O-]	Sm TGR inh 20µM
Cc1cccc(S(=O)(=O)N2CCn3cccc3C2C)c1 (stereo not drawn)	Sm TGR inh 45µM (no result: LmPK inh, NS1 function inh, Giardia FBPA inh)
Cc1cc(C)c2cc(CN(Cc3ccc4c(c3)OCO4)Cc3nnnn3Cc3ccco3)c(=O)[nH]c2c1	NS1 function inh inconclusive, Sm TGR inh 40µM
CCC1(C)Cc2c(C#N)c(N)n(-c3ccccc3)c(=O)c2CO1 (stereo not drawn)	none
NC(=O)N/N=C/c1c(Sc2nnnn2-c2ccccc2)nc2ccccn2c1=O	Sm TGR inh 4µM
CCCN1Cc2cccc(C(=O)Nc3ccc(OC)cc3OC)c2C1=O	none (no result: LmPK inh, NS1 function inh, Giardia FBPA inh, RE007 growth inh)
CCOc1ccccc1NC(=O)Cn1c(=O)n(CCCCC(=O)NCCCOC)c(=O)c2ccccc21	none (no result: LmPK inh, NS1 function inh, Giardia FBPA inh, RE007 growth inh)
Cc1cccc(-n2ncc3c(NCc4ccco4)ncnc32)c1	Sm TGR inh 45µM
Cc1ccc(-c2csc(N3C(=N)SCC3=O)n2)cc1	none
O=C(CCN1C(=O)c2ccccc2Sc2ncccc21)Nc1ccc(F)cc1	Sm TGR inh 16µM (no result: LmPK inh, NS1 function inh, Giardia FBPA inh, RE007 growth inh)
COc1cc(/C=C2\COC/C(=C\c3ccc(O)c(OC)c3)C2=O)ccc1O	Giardia FBPA inh inconclusive, Sm TGR inh 50.1µM
COc1ccc(-c2nc3c(c(SCC(=O)N4CCCCC4)n2)Cc2cc(C)ccc2O3)cc1	none (no result: LmPK inh, NS1 function inh, Giardia FBPA inh, RE007 growth inh)
Cc1ccc(S(=O)(=O)c2nc(-c3ccccc3)oc2N2CCN(c3ccccc3)CC2)cc1	none (no result: LmPK inh, NS1 function inh, Giardia FBPA inh, RE007 growth inh)
O=C(/C=C/c1ccco1)NC(=S)Nc1ccccc1	Giardia FBPA inh inconclusive, RE007 growth inh inconclusive, Sm TGR inh inconclusive
CC1(C)CC(=O)C(N=Nc2ccc(C(F)(F)F)cc2[N+](=O)[O-])=C(O)C1	Sm TGR inh 3.98µM
Cc1ccccc1Nc1c(-c2ccc(Cl)s2)nc2cccc(C)n12	none (no result: LmPK inh, NS1 function inh, Giardia FBPA inh, RE007 growth inh)
Cc1ccc(CN(Cc2ccco2)C(=O)c2ccco2)cc1	none
C=CCN=C1N[C@@H](c2cccc(C(F)(F)F)c2)C(C(=O)OC)=C(C)N1CC	Giardia FBPA inh 16µM
Cc1ccc(-c2cc(NC(=O)c3ccccc3Cl)on2)cc1	none (no result: LmPK inh, NS1 function inh, Giardia FBPA inh, RE007 growth inh)
CCN(CC)CCN1C(=O)C(O)=C(C(C)=O)C1c1ccccc1[N+](=O)[O-] (stereo not drawn)	Giardia FBPA inh inconclusive, Sm TGR inh 44.7µM
CCOC(=O)c1c(C)oc2ncnc(Nc3cc(Cl)ccc3OC)c12	none (no result: LmPK inh, NS1 function inh, Giardia FBPA inh, RE007 growth inh)
CCCCCCc1ccc(C(=O)CCN(C)C)cc1	none (no result: TbPYK inhibitor, LmPK inh, NS1 function inh, RE007 growth inh, Sm TGR inh)
COc1ccc(-c2cn3nc(SCC(=O)Nc4cccc(C)c4C)ccc3n2)cc1	none (no result: LmPK inh, NS1 function inh, Giardia FBPA inh, RE007 growth inh)
CCN(CC)CCCN1C=C2C(=O)C(C)(OC(=O)CCc3ccccc3)C(=O)C=C2C=C1c1ccc(C#N)cc1 (stereo not drawn)	Giardia FBPA inh inconclusive, Sm TGR inh 40µM
CCN1C(=O)/C(=C\c2ccc([N+](=O)[O-])s2)C(=O)NC1=S	Giardia FBPA inh 11µM, Sm TGR inh 2.8µM (no result: TbPYK inhibitor, NS1 function inh, RE007 growth inh)
C#CCNC(=O)C1=C[C@@H](c2ccc3c(c2)OCO3)[C@H](CCCO)[C@@H](OCC)O1	Sm TGR inh 45µM
Cc1cccn2c(=O)c(/C=C(\C#N)C(N)=O)c(Oc3ccccc3)nc12	Sm TGR inh 32µM
O=C(Nc1nnc(-c2ccc(Cl)cc2)o1)c1cccc(N2C(=O)CCC2=O)c1	none
O=C(N/N=C/c1ccccc1C(=O)O)C(=O)N1CCCCC1	none (no result: Sm TGR inh)
Cc1ccc(-c2nc3cnccn3c2Nc2c(C)cccc2C)o1	RE007 growth inh inconclusive, Sm TGR inh 14.1µM
O=C1CC(SCc2nc3ccccc3[nH]2)C(=O)N1c1ccc(Cl)cc1 (stereo not drawn)	RE007 growth inh 16µM, Sm TGR inh 25µM
O=[N+]([O-])c1cc(C2Nc3cccc4cccc(c34)N2)ccc1Cl	none (no result: RE007 growth inh)
O=C(Nc1ccc(Cl)cc1)c1cc(S(=O)(=O)N2CCCc3ccccc32)ccc1F	none (no result: LmPK inh, NS1 function inh, Giardia FBPA inh, RE007 growth inh)
COc1cccc(NC2=C(Cl)C(=O)OC2OC(=O)c2ccco2)c1 (stereo not drawn)	Sm TGR inh 7.9µM (no result: NS1 function inh)
O=C(Cc1csc(-c2ccccc2)n1)NCc1ccco1	Sm TGR inh 40µM (no result: NS1 function inh)
O=C1CC(c2ccc(F)cc2)Cc2nc(N3CCN(c4ccccc4)CC3)ncc21 (stereo not drawn)	none
O=c1[nH]c2cc3c(cc2cc1CN(Cc1ccccc1)Cc1nnnn1Cc1ccco1)OCCO3	Giardia FBPA inh inconclusive, Sm TGR inh 8.9µM
CC1=CC2OC3CC4OC(=O)C=CC=CC(=O)OCCC(C)C(O)C(=O)OCC2(CC1)C4(C)C31CO1 (stereo not drawn)	RE007 growth inh inconclusive (no result: LmPK inh, NS1 function inh, Giardia FBPA inh, Sm TGR inh)
CN(C)S(=O)(=O)N1C(=O)c2ccccc2C1=O	LmPK inh 28µM
Cc1ccc(-c2nc3ncccn3c2Nc2ccc3c(c2)OCO3)o1	Sm TGR inh inconclusive
Nc1c(C(=O)NCc2ccccc2)c2nc3ccccc3nc2n1-c1ccc2c(c1)OCO2	Sm TGR inh inconclusive
